This is an account of results in PubChem BioAssay (NCATS).

Molecules are shown by their SMILES. Where “and” joins values, the source holds several entries; their conditions need not be identical. Equal values may be shown once. Records with an inconclusive call do not appear. Calls of active or inactive are those of the source. Unless noted, calls come from the whole dose curve; as a rule, active = well fitted curve in the direction sought with a large enough effect; inconclusive = small, poorly fitted or top-dose-only effect, or another doubt; inactive = no such curve, though single readings can be large; an effect the other way counts as inactive or inconclusive.

Test [1] in a line: P-glycoprotein substrates identified in KB-8-5-11 adenocarcinoma cell line, qHTS therapeutic library screen (AID 1346987). Note: nearly all actives have a fitted effect of over 65% in size. Note: potency is the fitted concentration of half-maximal effect. The gist of the method: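 KB-8-5-11: colchicine-selected sub-line of KB-3-1 over-expressing P-gp; assay medium lacked colchicine. 72 h drug exposure at 37 degree C, CellTiter-Glo.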
The nature of test [2]: Primary qHTS for inhibitors of nuclear receptor binding SET domain protein 2 (NSD2) in an RCH-ACV wild type WT cells (2C) (AID 1645877). Note: nearly all actives have a fitted effect of over 70% in size. Note: potency is the fitted concentration of half-maximal effect. On the technique in general: Quantitative high-throughput screening tests each substance at several concentrations.
Test [3] is described as follows: Primary redox qHTS assay for identification of artifact compounds. (AID 1845223).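 Note: 0% = DMSO and 100% = reference compound.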 The method, boiled down: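 Amplex Red (25 uM) and HRP (250 mU/mL) in HBSS, with compounds for 15 min, then 250 uM DTT for 30 min, room temperature, dark. Fluorescence 525/598 nm read; normalized to DMSO and 10 uM DA3003; Hill fit.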
For the next test, the system named is KB-3-1. The experiment in a line: Cytotoxic Profiling of Annotated Libraries Using Quantitative High-Throughput Screening (AID 1296008). Note: nearly all actives have a fitted effect of over 60% in size. Note: potency is the fitted concentration of half-maximal effect. The following applies: Five cell lines viability, CellTiter-Glo ATP luminescence, 48-72 h; max response: stronger effect = lower value. The gist of the method: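 Cells exposed to compounds for 48 or 72 hr at 37 degrees Celsius. Viability read as ATP-coupled luminescence with CellTiter-Glo after 10 min at room temperature.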
In general terms: ATP-based viability assays read luminescence as a measure of living cells.

In the next test the test system is CAOV3. The experiment in a line: Primary qHTS to identify gynecologic anti-cancer compounds using libraries of approved drugs and bioactive compounds (AID 1345084). Note: nearly all actives have a fitted effect of over 55% in size. Note: potency is the fitted concentration of half-maximal effect. The following applies: Gynecologic cancer cell panel viability, ATPlite luminescence, 48 h; series mostly up to 57.5 µM. The method, boiled down: (§1)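 Cell viability after 48 h drug treatment, ATPlite luminescence readout; five doses.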

In the next test the test system is HeLa. The description is as above. The following applies: Gynecologic cancer cell panel viability, ATPlite luminescence, 48 h; series mostly up to 57.5 µM. The gist of the method: as §1
The subject of another test is JEG-3. The description is as above. The following applies: Gynecologic cancer cell panel viability, ATPlite luminescence, 48 h; series mostly up to 57.5 µM. The gist of the method:
as §1

Test [4] has as its system Zika virus NS2B-NS3 protease (unlinked complex). Briefly: Primary screen GU Rhodamine qHTS for Zika virus inhibitors: Unlinked NS2B-NS3 protease assay (AID 1347159). Note: % is set by controls: 0 for no effect and ±100 for the full control effect; nearly all actives have a fitted effect of over 60% in size. The gist of the method: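 Compounds, tested up to 114 microM, were incubated for 15 minutes with 25 nM unlinked NS2B-NS3 protease at pH 8.0. Cleavage of 1.5 microM Rhodamine110 substrate was then followed by fluorescence for 15 minutes.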

Another test concerns CRL-7250. Briefly: qHTS assay to identify novel small-molecules to repurpose for Merkel cell carcinoma treatment (AID 1296009). Note: nearly all actives have a fitted effect of over 60% in size. The following applies: MCC and control cell lines, CellTiter-Glo viability, 72 h; series mostly up to 92 µM. The gist of the method:
(§2)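 Cells were incubated with compound for 72 hr at 37 degree celsius before CellTiter-Glo addition. Luminescence was normalized with no-cell wells as full cytotoxicity and DMSO as baseline.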

A further test concerns SKOV3. The experiment in a line: Primary qHTS to identify gynecologic anti-cancer compounds using libraries of approved drugs and bioactive compounds (AID 1345084). Note: nearly all actives have a fitted effect of over 55% in size. Note: potency is the fitted concentration of half-maximal effect. The following applies: Gynecologic cancer cell panel viability, ATPlite luminescence, 48 h; series mostly up to 57.5 µM. The gist of the method:
as §1

The nature of test [5]: Cytotoxicity counterscreen for inhibitors of SARS-CoV-2 cell entry (AID 1645845; calls by dose curve; note: nearly all actives have a fitted effect of over 50% in size). The method, boiled down: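 HEK293-ACE2 cells (Expi293F stably expressing human ACE2) seeded overnight, then compound for 1 h plus 48 h at 37C. Viability as ATP content by luminescence; normalized to wells with cells and media-only wells.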
For orientation: Counterscreens check selectivity or assay interference.

The next test relates to HACAT. Briefly: qHTS assay to identify novel small-molecules to repurpose for Merkel cell carcinoma treatment (AID 1296009). Note: nearly all actives have a fitted effect of over 60% in size. The following applies: MCC and control cell lines, CellTiter-Glo viability, 72 h; at 44.8 µM (top of the series) unless noted. The method, boiled down: as §2
A short description of test [6]: P-glycoprotein substrates identified in KB-3-1 adenocarcinoma cell line, qHTS therapeutic library screen (AID 1346986). Note: nearly all actives have a fitted effect of over 60% in size. The gist of the method: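 Compounds were tested in dose-response against KB-3-1 and KB-8-5-11 cells at 37 degree C for 72 h, and viability was measured by luminescence. AC50 values came from curve fitting with class-based activity calls.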
The subject of another test is NIH3T3. Briefly: qHTS assay to identify novel small-molecules to repurpose for Merkel cell carcinoma treatment (AID 1296009). Note: nearly all actives have a fitted effect of over 60% in size. The following applies: MCC and control cell lines, CellTiter-Glo viability, 72 h; at 44.8 µM (top of the series) unless noted. The gist of the method:
as §2

Test [7] deals with Cytochrome P450 2C9 (Homo sapiens) (UniProt P11712). The experiment in a line: Cytochrome P450 family 2 subfamily C member 9 (CYP2C9) small molecule antagonists: luciferase biochemical (cell-free) qHTS assay (AID 1645842; active = well fitted curve in the direction sought with a large enough effect in the repeat runs; an effect the other way counts as inactive or inconclusive; note: nearly all actives have a fitted effect of over 55% in size; note: potency is the fitted concentration of half-maximal effect; for activity change, negative = inhibition: % is set by controls: 0 for no effect and ±100 for the full control effect). The gist of the method:
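Luminescence, after 20 min with luciferin detection reagent, reflected CYP2C9 turnover during a 1 h NADPH-driven reaction at 37C. Enzyme-substrate mix contained 0.4% bovine serum albumin and was preincubated with compound 10 min at room temperature.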

The target of test [8] is Cytochrome P450 2D6 (Homo sapiens) (UniProt P10635). Briefly: Cytochrome P450 family 2 subfamily D member 6 (CYP2D6) small molecule antagonists: luciferase biochemical (cell-free) qHTS assay (AID 1645840; active = well fitted curve in the direction sought with a large enough effect in the repeat runs; an effect the other way counts as inactive or inconclusive; note: % is set by controls: 0 for no effect and ±100 for the full control effect; nearly all actives have a fitted effect of over 55% in size). The method, boiled down:
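P450-Glo luminescent screen: recombinant CYP2D6 enzyme–proluciferin substrate mix preincubated with compound 10 min at room temperature, then NADPH regeneration added for 1 h at room temperature. Detection reagent added for 20 min; luciferin light read as relative luminescence units.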

The nature of test [9]: Primary qHTS to identify inhibitors of SARS-CoV-2 cell entry (AID 1645846; calls by dose curve; note: nearly all actives have a fitted effect of over 45% in size). The following applies: activity change, negative = inhibition: at 57.1 µM (top of the series) unless noted. The method, boiled down:
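Entry measured by luciferase signal 48 h after adding SARS-CoV-2-S pseudotyped MLV particles to HEK293-ACE2 cells preincubated 1 h with compounds. Normalisation: bald particles and spike particles.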

Test [10] is described as follows: qHTS drug screen for cell cycle checkpoint inhibitors in PARPi-resistant BRCA-mutant ovarian cancer cell lines. (AID 1963452; calls by dose curve). The following applies: PEO1/OlaR viability, CellTiter-Glo luminescence, 96 h, stronger effect = lower value. The method, boiled down: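 PEO1, PEO4 and PEO1/OlaR ovarian cancer cells, 600 per well, exposed 96 h at 37C to a dilution series. Viability read by CellTiter-Glo luminescence, normalized to DMSO and empty wells; activity summarized as Z-AUC.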

Cytochrome P450 2C9 (Homo sapiens), sequence (P11712 whole entry, looked up): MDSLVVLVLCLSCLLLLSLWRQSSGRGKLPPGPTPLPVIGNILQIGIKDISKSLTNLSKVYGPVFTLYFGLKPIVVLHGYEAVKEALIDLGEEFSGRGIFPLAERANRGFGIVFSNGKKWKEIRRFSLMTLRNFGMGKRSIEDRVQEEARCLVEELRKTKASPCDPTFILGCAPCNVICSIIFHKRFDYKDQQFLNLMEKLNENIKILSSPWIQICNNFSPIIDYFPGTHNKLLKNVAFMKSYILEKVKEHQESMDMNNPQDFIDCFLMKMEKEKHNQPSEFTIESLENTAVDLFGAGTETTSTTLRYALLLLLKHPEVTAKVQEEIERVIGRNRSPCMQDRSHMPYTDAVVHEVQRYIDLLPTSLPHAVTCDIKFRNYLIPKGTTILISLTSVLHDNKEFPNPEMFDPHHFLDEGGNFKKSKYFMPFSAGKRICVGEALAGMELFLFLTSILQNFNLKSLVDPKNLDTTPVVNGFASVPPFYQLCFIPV
Cytochrome P450 2D6 (Homo sapiens), sequence (P10635 whole entry, looked up): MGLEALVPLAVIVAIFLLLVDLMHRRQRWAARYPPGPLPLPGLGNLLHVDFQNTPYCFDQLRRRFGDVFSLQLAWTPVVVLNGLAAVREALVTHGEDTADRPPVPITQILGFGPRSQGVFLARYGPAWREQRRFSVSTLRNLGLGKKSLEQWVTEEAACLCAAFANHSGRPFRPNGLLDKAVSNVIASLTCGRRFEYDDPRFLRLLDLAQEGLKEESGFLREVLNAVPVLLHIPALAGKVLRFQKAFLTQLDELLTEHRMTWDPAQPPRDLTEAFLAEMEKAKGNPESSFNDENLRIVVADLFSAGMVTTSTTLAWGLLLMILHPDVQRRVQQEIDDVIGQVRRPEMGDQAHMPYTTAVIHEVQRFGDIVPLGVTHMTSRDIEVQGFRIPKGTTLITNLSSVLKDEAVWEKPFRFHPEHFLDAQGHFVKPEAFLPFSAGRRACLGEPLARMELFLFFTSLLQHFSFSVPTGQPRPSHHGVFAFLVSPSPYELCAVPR

As for `C[C@]12CC[C@H](O)C[C@H]1CC[C@@H]1[C@@H]2[C@H](O)C[C@]2(C)[C@@H](c3ccc(=O)oc3)CC[C@]12O`, the Potency in [1] was 51.7 nM (active); in test [2], 45.9 nM (active); with KB-3-1, 51.7 nM (active); in the test on CAOV3 it was 100 nM (active); in the test on HeLa, 112 nM (active). Moreover, the Potency entry (in test [3]; in the test on JEG-3) was “inactive” each time.

Regarding `N#CC(O[C@@H]1O[C@H](CO)[C@@H](O)[C@H](O)[C@H]1O)c1ccccc1` (stereo not given in full), the Potency result (in [4]; in test [2]; in the test on CRL-7250; in the test with CAOV3; in the test with HeLa; with JEG-3) was “inactive” in each case. In addition, the Potency result with SKOV3 was “inactive”.

Turning to `C[C@]12CC[C@H](O[C@@H]3O[C@H](CO)[C@@H](O)[C@H](O)[C@H]3O[C@@H]3O[C@H](CO)[C@@H](O)[C@H](O)[C@H]3O)CC1=CC[C@@H]1[C@@H]2CC[C@]2(C)[C@@H](C3=CC(=O)OC3)CC[C@]12O`, the Potency entry (in test [4]; in test [3]; in the test with CAOV3; in the test with JEG-3) was “inactive” in each case. In addition, the Potency in [2] is 4300 nM (active).

Consider `CC(=O)O[C@H]1CC[C@H]2[C@@H]3CC[C@H]4CC(=O)C=C(C)[C@]4(C)[C@H]3CC[C@]12C`, for which the Potency result (in [4]; in test [5]; in [3]; in the test with CAOV3; in the test on JEG-3; in the test with SKOV3) was “inactive” each time. Also, the result with HACAT was inactive.

Turning to `C=C(C)[C@@H]1[C@H]2OC(=O)[C@H]1[C@]1(O)C[C@H]3O[C@]34C(=O)O[C@H]2[C@]14C`, the Potency entry (in test [6]; in [1]; in test [4]; in test [3]; in the test with CAOV3; with HeLa) was “inactive” in each case. The Potency entry in the test with JEG-3 and with SKOV3 was “inactive” each time. For the same compound, the compound was classed as inactive with KB-3-1 and with NIH3T3.

Take `CCC1=CC2CN3CCc4c([nH]c5ccccc45)[C@@](C(=O)OC)(C2)[C@@H]13`: the Potency entry (in [4]; in [3]; in the test on CAOV3; in the test with HeLa; in the test on JEG-3) was “inactive” in each case.

In the case of `CCc1nn(C)c(C(=O)NCc2ccc(Oc3ccc(C)cc3)cc2)c1Cl`, the Potency in [1] is 25900 nM (active); in test [7], 5350 nM (active). Moreover, the Potency entry (in test [4]; in test [3]; in the test on CAOV3; in the test with HeLa; in the test on JEG-3) was “inactive” throughout.

Consider `Cc1sc2c(c1C)C(c1ccc(Cl)cc1)=N[C@@H](CC(N)=O)c1nnc(C)n1-2`, for which the Potency result (in test [4]; in test [8]; in [7]; in test [5]; in [3]; in the test on JEG-3) was “inactive” throughout. Also, the activity change, negative = inhibition in [9] was -6.24%. For the same compound, the Potency in test [2] was 51.5 nM (active) and 148 nM (active); with SKOV3, 891 nM (active). For the same compound, the Z-AUC in test [10] is -0.829 (inactive) and -0.822 (inactive); in test [10] (measured here: PEO1 parental Z-AUC) it was -0.858 and -0.588; in test [10] (measured here: PEO4 Z-AUC), -1.13 and -0.593.
